Results filed as inconclusive are left out. Active and inactive are the calls of the source. How the source made its calls, unless noted: active means hit-call score of the fitted dose curve at least 0.9, where 1 is the maximum; inactive means score below 0.9.
What was measured:
[1] = ATG_NFI_CIS: Attagene CIS-FACTORIAL HepG2 Assay for human Nuclear Factor I (NFI) (AID 2282989); conditions: HepG2 cis-regulatory reporter, NFI response element transcription; actives raise or lower the signal
In short: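 Read-out: reporter mRNA via RT-PCR plus capillary electrophoresis with fluorescence detection. Transiently transfected HepG2 (endogenous TF activity on cis promoters), 24 h compound exposure; gain or loss of signal fitted against DMSO.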

[2] = target: Myc proto-oncogene protein (Homo sapiens) (UniProt P01106); assay: ATG_Myc_CIS: Attagene CIS-FACTORIAL HepG2 Assay for human Myelocytomatosis (Myc) Proto-Oncogene Transcription Factor (AID 2282990); conditions: HepG2, Attagene cis-reporter transcription factor activity; actives raise or lower the signal
Sequence of Myc proto-oncogene protein (Homo sapiens) (P01106 whole entry, looked up, the tested form may be a part): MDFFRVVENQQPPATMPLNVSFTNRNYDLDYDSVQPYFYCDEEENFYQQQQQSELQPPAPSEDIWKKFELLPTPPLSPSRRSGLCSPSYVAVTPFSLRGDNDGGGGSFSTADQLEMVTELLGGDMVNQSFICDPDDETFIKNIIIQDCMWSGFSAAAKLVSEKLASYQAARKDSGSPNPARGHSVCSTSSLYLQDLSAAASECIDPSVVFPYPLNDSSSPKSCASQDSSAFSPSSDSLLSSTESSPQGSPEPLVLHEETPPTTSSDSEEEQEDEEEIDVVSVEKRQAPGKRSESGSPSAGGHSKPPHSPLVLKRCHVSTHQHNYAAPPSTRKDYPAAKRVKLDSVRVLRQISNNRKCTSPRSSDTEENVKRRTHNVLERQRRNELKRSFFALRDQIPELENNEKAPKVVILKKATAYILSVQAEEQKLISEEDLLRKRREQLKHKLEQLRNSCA
In short: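 After 24 h chemical treatment of HepG2 cells carrying multiplexed cis-regulated reporter constructs, reporter transcripts quantified by RT-PCR and capillary electrophoresis of fluorescent fragments. Gain or loss fitted against DMSO baseline.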

[3] = ATG_NF_kB_CIS: Attagene CIS-FACTORIAL HepG2 Assay for human Nuclear Factor Kappa B (NF-kB) (AID 2282991); conditions: HepG2 Attagene cis-factorial NF-kB reporter mRNA; actives raise or lower the signal
In short: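 Measures mRNA induction of an NF-kB-responsive cis-element reporter in HepG2 cells transfected with multiple reporter units, sampled 24 h post-dosing; quantified by fluorescence after RT-PCR and capillary electrophoresis, fitted for activation or inhibition against DMSO.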

[4] = ATG_NRF2_ARE_CIS: Attagene CIS-FACTORIAL HepG2 Assay for human Nuclear Factor Erythroid 2 Related Factor 2 (NFR2) response to Antioxidant Response Elements (ARE) (AID 2282992); conditions: HepG2 Attagene ARE/NRF2 reporter, transcription factor activity; actives raise or lower the signal;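 on AC50: reporter mRNA level measured by RT-PCR and capillary electrophoresis fluorescence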
In short: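 Fluorescence intensity of reporter-specific cDNA fragments, separated by capillary electrophoresis, reflects mRNA induction in transfected HepG2 cells at 24 h. Activity is fitted bidirectionally, DMSO serving as baseline.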

[5] = ATG_Oct_MLP_CIS: Attagene CIS-FACTORIAL HepG2 Assay for human Octamer-Binding Transcription Factor (Oct) (AID 2282993); conditions: HepG2 Attagene cis-factorial Oct reporter, mRNA; actives raise or lower the signal
In short: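 Read-out: reporter mRNA via RT-PCR plus capillary electrophoresis of 6-FAM-labelled fragments. Transiently transfected HepG2, 24 h exposure, endogenous TF activity on cis elements. Gain or loss of signal fitted relative to DMSO.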

[6] = target: Cellular tumor antigen p53 (Homo sapiens) (UniProt P04637); assay: ATG_p53_CIS: Attagene CIS-FACTORIAL HepG2 Assay for human p53 Transcription Factor (AID 2282994); conditions: HepG2 p53 cis-element reporter, Attagene mRNA; actives raise or lower the signal
Sequence of Cellular tumor antigen p53 (Homo sapiens) (P04637 whole entry, looked up): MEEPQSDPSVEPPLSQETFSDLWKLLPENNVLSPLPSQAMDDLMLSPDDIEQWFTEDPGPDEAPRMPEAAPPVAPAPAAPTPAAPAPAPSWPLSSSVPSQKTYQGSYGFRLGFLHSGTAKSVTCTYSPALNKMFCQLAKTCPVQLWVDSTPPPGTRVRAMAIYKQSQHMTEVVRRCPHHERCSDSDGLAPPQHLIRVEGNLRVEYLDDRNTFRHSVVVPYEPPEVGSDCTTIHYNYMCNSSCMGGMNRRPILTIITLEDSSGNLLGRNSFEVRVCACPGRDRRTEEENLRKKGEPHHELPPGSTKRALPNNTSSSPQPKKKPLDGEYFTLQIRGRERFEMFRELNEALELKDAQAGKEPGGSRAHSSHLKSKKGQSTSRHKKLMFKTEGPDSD
In short: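 Transiently transfected HepG2 (multiple cis reporter transcription units); exposure 24 h; reporter RNA via RT-PCR, 6-FAM extension, 2 h HpaI digest at 37 C, CE detection; DMSO baseline.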

[7] = target: human Retinoic Acid Receptor beta (RARb), RARB (gene 5915) (UniProt P10826); assay: ATG_RARb_TRANS: Attagene TRANS-FACTORIAL HepG2 Assay for human Retinoic Acid Receptor beta (AID 2283004; active means hit-call score of the fitted dose curve at least 0.9, where 1 is the maximum)
Sequence of human Retinoic Acid Receptor beta (RARb), RARB (gene 5915) (P10826 whole entry, looked up, the tested form may be a part): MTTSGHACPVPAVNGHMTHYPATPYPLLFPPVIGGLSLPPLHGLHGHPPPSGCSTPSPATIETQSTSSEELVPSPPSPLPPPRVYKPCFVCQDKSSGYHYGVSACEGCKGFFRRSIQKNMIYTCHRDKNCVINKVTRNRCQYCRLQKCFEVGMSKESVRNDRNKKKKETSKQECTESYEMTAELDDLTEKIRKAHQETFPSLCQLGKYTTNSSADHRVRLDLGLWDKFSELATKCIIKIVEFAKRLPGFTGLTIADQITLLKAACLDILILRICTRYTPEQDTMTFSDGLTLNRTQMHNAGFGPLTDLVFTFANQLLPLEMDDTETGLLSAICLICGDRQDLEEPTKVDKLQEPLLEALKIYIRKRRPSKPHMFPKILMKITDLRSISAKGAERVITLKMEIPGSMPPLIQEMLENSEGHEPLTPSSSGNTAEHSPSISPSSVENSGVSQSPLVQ
In short: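 Fluorescent capillary-electrophoresis detection of GAL4-UAS reporter mRNA defines the endpoint, with induction over DMSO-treated wells scored as activity. Transiently transfected human hepatoma HepG2 cells expressing exogenous NR–Gal4 proteins are exposed to test chemicals for 24 h.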

[8] = target: Peroxisome proliferator-activated receptor gamma (Homo sapiens) (UniProt P37231); assay: ATG_PPARg_TRANS: Attagene TRANS-FACTORIAL HepG2 Assay for human Peroxisome Proliferator-activated Receptor-gamma (PPARg) (AID 2283007; active means hit-call score of the fitted dose curve at least 0.9, where 1 is the maximum)
Sequence of Peroxisome proliferator-activated receptor gamma (Homo sapiens) (P37231 whole entry, looked up, the tested form may be a part): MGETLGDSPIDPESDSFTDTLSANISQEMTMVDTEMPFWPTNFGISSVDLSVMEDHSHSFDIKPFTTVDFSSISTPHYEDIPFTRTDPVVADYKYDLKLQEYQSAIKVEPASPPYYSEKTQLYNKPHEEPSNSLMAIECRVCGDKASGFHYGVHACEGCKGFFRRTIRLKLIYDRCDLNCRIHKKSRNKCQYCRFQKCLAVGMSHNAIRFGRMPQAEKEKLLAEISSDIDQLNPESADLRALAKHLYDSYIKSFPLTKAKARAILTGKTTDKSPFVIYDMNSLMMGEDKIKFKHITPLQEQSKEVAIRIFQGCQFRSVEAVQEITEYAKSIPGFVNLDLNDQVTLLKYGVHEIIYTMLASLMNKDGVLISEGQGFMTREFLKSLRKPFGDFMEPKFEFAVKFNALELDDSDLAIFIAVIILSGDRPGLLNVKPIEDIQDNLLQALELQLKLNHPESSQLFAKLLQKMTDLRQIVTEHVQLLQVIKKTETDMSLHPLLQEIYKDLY
In short: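 Gain-of-signal endpoint relative to DMSO, derived from reporter mRNA levels quantified by RT-PCR and capillary electrophoresis. Cells were HepG2 transiently expressing a chimeric NR-Gal4 construct with GAL4-UAS reporters, exposed to chemicals for 24 h.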

[9] = target: Nuclear receptor subfamily 1 group I member 2 (Homo sapiens) (UniProt O75469); assay: ATG_PXR_TRANS: Attagene TRANS-FACTORIAL HepG2 Assay for human Pregnane X Receptor (PXR) (AID 2283008; active means hit-call score of the fitted dose curve at least 0.9, where 1 is the maximum)
Sequence of Nuclear receptor subfamily 1 group I member 2 (Homo sapiens) (O75469 whole entry, looked up, the tested form may be a part): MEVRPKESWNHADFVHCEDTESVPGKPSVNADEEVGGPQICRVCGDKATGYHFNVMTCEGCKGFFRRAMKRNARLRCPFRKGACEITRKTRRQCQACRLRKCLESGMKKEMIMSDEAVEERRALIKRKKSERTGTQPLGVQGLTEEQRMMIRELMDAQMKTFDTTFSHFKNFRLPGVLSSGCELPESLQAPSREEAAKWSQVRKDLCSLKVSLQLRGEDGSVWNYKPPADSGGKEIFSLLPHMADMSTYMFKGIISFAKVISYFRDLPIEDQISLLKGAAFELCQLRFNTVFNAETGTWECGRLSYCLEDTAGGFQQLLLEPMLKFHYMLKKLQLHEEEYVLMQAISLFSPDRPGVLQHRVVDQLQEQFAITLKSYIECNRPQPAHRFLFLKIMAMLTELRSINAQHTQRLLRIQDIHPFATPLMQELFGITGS
In short: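 Transient HepG2 transfectants carrying multiplexed reporter transcription units; PXR activity read through a Gal4 chimera. 24 h exposure. RT-PCR/CE fluorescence; upward curve fit referenced to DMSO.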

[10] = target: human Peroxisome Proliferator-activated Receptor delta (PPARd), PPARD (gene 5467) (UniProt Q03181); assay: ATG_PPARd_TRANS: Attagene TRANS-FACTORIAL HepG2 Assay for human Peroxisome Proliferator-activated Receptor delta (PPARd) (AID 2283002; active means hit-call score of the fitted dose curve at least 0.9, where 1 is the maximum)
Sequence of human Peroxisome Proliferator-activated Receptor delta (PPARd), PPARD (gene 5467) (Q03181 whole entry, looked up, the tested form may be a part): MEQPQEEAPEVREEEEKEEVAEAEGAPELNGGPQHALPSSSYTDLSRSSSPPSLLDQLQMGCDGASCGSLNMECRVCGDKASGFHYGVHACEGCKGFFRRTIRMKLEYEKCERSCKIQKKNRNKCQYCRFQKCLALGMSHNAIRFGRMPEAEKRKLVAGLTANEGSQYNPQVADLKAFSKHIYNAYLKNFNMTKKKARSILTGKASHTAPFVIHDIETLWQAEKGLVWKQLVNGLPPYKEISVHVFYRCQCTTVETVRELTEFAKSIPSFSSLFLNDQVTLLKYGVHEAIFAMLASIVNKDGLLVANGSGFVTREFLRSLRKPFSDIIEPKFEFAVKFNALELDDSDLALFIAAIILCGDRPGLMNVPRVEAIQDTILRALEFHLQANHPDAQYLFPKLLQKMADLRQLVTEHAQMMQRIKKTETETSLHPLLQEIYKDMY
In short: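 Read-out is induced reporter mRNA, quantified by RT-PCR with fluorescent labelling and capillary electrophoresis after 24 h dosing. Cells are HepG2 transiently carrying multiple GAL4-UAS reporter units driven by exogenous NR-GAL4 chimeras; DMSO serves as baseline.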

[11] = target: human RAR-related Orphan Receptor beta (RORb), RORB (gene 6096) (UniProt Q92753); assay: ATG_RORb_TRANS: Attagene TRANS-FACTORIAL HepG2 Assay for human RAR-related Orphan Receptor beta (RORb) (AID 2283010; active means hit-call score of the fitted dose curve at least 0.9, where 1 is the maximum)
Sequence of human RAR-related Orphan Receptor beta (RORb), RORB (gene 6096) (Q92753 whole entry, looked up, the tested form may be a part): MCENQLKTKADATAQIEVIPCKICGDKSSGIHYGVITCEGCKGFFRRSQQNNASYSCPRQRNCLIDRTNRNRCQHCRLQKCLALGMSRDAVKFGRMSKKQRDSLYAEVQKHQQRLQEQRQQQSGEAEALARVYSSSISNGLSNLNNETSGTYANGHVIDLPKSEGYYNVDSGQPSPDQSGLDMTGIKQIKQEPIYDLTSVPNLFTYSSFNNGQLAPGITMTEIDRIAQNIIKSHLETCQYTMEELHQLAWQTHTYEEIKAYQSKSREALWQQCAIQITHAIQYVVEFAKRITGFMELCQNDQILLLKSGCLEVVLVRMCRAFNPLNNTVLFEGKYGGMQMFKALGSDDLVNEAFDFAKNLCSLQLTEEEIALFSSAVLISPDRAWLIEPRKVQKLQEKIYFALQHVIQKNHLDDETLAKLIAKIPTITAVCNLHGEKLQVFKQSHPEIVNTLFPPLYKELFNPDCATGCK
In short: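 Read-out is reporter mRNA induction, quantified by RT-PCR with fluorescent capillary electrophoresis, 24 h post-dose in transiently transfected HepG2 expressing exogenous NR-Gal4 chimera. Activity fitted upward versus DMSO.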

Measured: AC50

CO[Si](CCCn1c(=O)n(CCC[Si](OC)(OC)OC)c(=O)n(CCC[Si](OC)(OC)OC)c1=O)(OC)OC
not listed: [10] | [11]
inactive: all other assays above

CC(C)=CCC/C(C)=C/COC=O
not listed: [7] | [11]
inactive: all other assays above

CC(=O)C(C)=O
active: [4] 37.4 µM
not listed: [7] | [8] | [11]
inactive: all other assays above

CNC(=O)Oc1ccc2c(c1)[C@]1(C)CCN(C)[C@@H]1N2C
active: [4] 100 µM
not listed: [7] | [11]
inactive: all other assays above

CC(C)C(C)(C)C(C)(C)C(C)(C)S
active: [8] 100 µM | [9] 4.47 µM
not listed: [7] | [11]
inactive: all other assays above

CC(=O)O[C@H](CC(=O)[O-])C[N+](C)(C)C
not listed: [7] | [9] | [11]
inactive: all other assays above

CC(=O)Nc1ccc(C)cc1C
not listed: [7] | [8]
inactive: all other assays above

— PubChem BioAssay (EPA / NIEHS)
